High-throughput results (PubChem)
eIF4E-4G inh = inhibitors of eIF4E and eIF4G interaction in translation initiation. AID 782. inhibition, % at 21.7 µM. P63073+Q04637. 220,000 tested, 0.37% active. TR-FRET eIF4E-eIF4GI(517-606) binding, 2 h;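 active = inhibition above about 30%, limit read from the data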;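 also: 0% = full FRET control wells and 100% = background wells lacking eIF4GI fragment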
PERK inh = inhibitors of human PERK kinase; Q9NZJ5; CHO PERK-DD fusion, SEAP luminescence translation reporter; inhibition, % at 5.6 µM; 220,000 tested, 0.17% active; AID 1416;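 active = inhibition above the mean inhibition of all tested compounds plus 3 SD, set separately per screening campaign, cut at about 2.9% in these data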;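 also: PERK kinase domain activated by AP20187 dimerizer at 100 nM; 0% = DMSO with dimerizer and 100% = rapamycin at 8.4 µM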
PABP1 MLLE inh = blocks PAM2 peptide binding to the PABP1 MLLE domain; inhibition, % at 20 µM; 360,000 tested, 0.36% active; P11940; GST-MLLE / FITC-PAM2 fluorescence polarization; in the data active = inhibition above about 35%, passing the limit was not always enough;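 also: plate controls were DMSO wells with GST-MLLE for no effect and wells lacking GST-MLLE protein for full effect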
eIF4H inh = inhibitors of RNA binding by human eIF4H | Q15056 | eIF4H fluorescence polarization binding assay | inhibition, % at 35 µM | 290,000 tested, 0.94% active | AID 2012;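 also: calls also rest on retests at 20 µM and on dose response follow-up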
PABP polyA inh = PABP-poly(A) binding inhibition; P11940; PABP-poly(A) RNA binding, fluorescence polarization; calls only at 35 µM; 290,000 tested, 1% active;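 also: calls also rest on retests at 20 µM and on dose response follow-up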
Numbers without * were called inactive; i = inactive; ? = inconclusive; nt = no result shown; + = active, no number; [ ] = another dose, or the depositor's remark. Only some compounds are listed: those with a hit (about 1.6% of all), similar ones and a draw of the others. Unless noted, no rule for the calls is given here.

SMILES	eIF4E-4G inh	PERK inh	PABP1 MLLE inh	eIF4H inh	PABP polyA inh
CCNc1nc(NC(C)(C)C)nc(SC)n1	nt	nt	-1.4	nt	nt
O=C1NC(=O)C(=Cc2cc3c(cc2[N+](=O)[O-])OCO3)C(=O)N1	2.2	1.6	29.5	97.6*	+
Cn1cccc1/C=C1/C(=O)NC(=O)N(Cc2ccc(F)cc2)C1=O	6.0	-2.0	-19.7	?	+
COc1cc(OC)cc(C(=O)NC(=S)N2C[C@H]3C[C@H](C2)c2cccc(=O)n2C3)c1	nt	nt	34.9	4.5	i
Cn1c(N)c(C(=O)COC(=O)Cc2ccccc2)c(=O)n(C)c1=O	nt	nt	12.8	nt	nt
CN1CCN(C(=O)COc2ccc(-c3nc4ccccc4s3)cc2)CC1	2.8	-0.1	-9.8	0.5	i
CCCCCCNC(=O)N[C@H](Cc1ccc(O)cc1)C(=O)NCCC[C@H]1CN2C(=NC[C@H]2CCC)N1CC1CCC1	55.8*	nt	nt	-12.6	i
CCC(=NCc1cccnc1)c1c(O)n(-c2ccccc2)c(=O)[nH]c1=O	32.1*	0.3	9.4	0.0	i
O=C1NC(=S)NC(=O)C1=Cc1cccc2cc3ccccc3cc12	-1.7	0.8	40.2*	98.1	i
COc1cc(/C=C2\C(=O)NC(=O)N(c3ccccc3)C2=O)cc(OC)c1OC	-6.2	0.9	17.6	-10.7	i
CC(=O)Nc1ccc(N=Cc2c(O)n(Cc3ccco3)c(=O)[nH]c2=O)cc1	3.8	2.4	18.2	68.4	i
COC(=O)C1=C(c2ccc(C(C)=O)cc2)C[C@@H]2CC[C@H]1N2C(=O)NC(C)C	nt	nt	1.5	nt	nt
O=c1oc2ccccc2c(O)c1[C@H]1c2ccc(O)cc2Oc2c1c(=O)oc1ccccc21	4.5	0.4	16.9	11.2	i
CCCCC(=O)N/N=C/c1c(O)n(Cc2ccco2)c(=O)[nH]c1=O	-0.3	0.9	-34.9	85.8	+
O=c1[nH]c(=S)[nH]c(O)c1N=Nc1ccc2c(c1)OCCO2	0.8	0.1	-62.0	?	?
O=C(O)c1ccccc1-c1ccc(C=C2C(=O)N(c3ccccc3)C(=S)N(c3ccccc3)C2=O)o1	nt	nt	-16.2	10.1	i
COc1ccc(CN2C(=O)NC(=O)/C(=C/c3ccc(OC)c(OC)c3OC)C2=O)cc1	2.0	1.4	-0.5	68.6*	i
Cc1cc(C=C2C(=O)NC(=S)NC2=O)c(C)n1-c1ccc2c(c1)OCO2	2.3	0.1	-57.0	92.0	+
Cc1cc(C)c(-n2c(O)c(/C=N/NC(=O)c3ccncc3)c(=O)[nH]c2=O)c(C)c1	7.0	0.7	-23.6	57.3*	+
O=[N+]([O-])c1ccc(C(c2ccc([N+](=O)[O-])cc2)c2ccc([N+](=O)[O-])cc2)cc1	nt	nt	-2.8	nt	nt
Cc1ccc(Sc2ccc(C=C3C(=O)N(C)C(=O)N(C)C3=O)o2)cc1	-1.0	1.8	21.1	?	+
Cc1cc(C)cc(N2C(=O)NC(=O)/C(=C\c3cc(C)n(C)c3C)C2=O)c1	-6.2	-0.3	8.6	?	?
Cc1ccccc1-n1c(O)c(/C=N/NC(=O)c2ccncc2)c(=O)[nH]c1=O	1.9	0.4	0.1	28.2	i
Cn1cnc([N+](=O)[O-])c1Sc1ccc([N+](=O)[O-])cc1	1.0	0.6	46.7*	19.4	i
C=CCN1C(=O)/C(=C/c2cc(C)n(-c3ccccn3)c2C)C(=O)NC1=S	-0.3	0.6	-14.2	?	+
SMILES	eIF4E-4G inh	PERK inh	PABP1 MLLE inh	eIF4H inh	PABP polyA inh
COc1ccc(CN2C(=O)NC(=O)/C(=C/c3cc(OC)c(OC)c(OC)c3)C2=O)cc1	-2.2	-0.2	19.0	?	+
CN1C(CC(O)c2ccccc2)CCCC1CC(O)c1ccccc1 (stereo not drawn)	nt	nt	-6.6	nt	nt
N/C(=N\N=C/c1ccc(-c2ccc(O)c(C(=O)O)c2)o1)N[N+](=O)[O-]	33.3*[fluorescence artefact?]	0.8	7.9	103.0*	+
CCOc1cccc(N2C(=O)CC(=O)NC2=O)c1	2.6	0.2	-23.6	32.4	i
Cn1c[n+](C)cc1C(O)c1ccccc1 (stereo not drawn)	10.8	-0.6	-140.2	7.3	+
O=c1[nH]c(=S)[nH]c(O)c1N=Nc1ccc2c(c1)OCO2	5.7	0.6	-34.2	53.1*	i
Cc1cc2c(C(C)C)c(O)c(O)c(C=O)c2c(O)c1-c1c(C)cc2c(C(C)C)c(O)c(O)c(C=O)c2c1O	33.4*[fluorescence artefact?]	1.1	9.3	95.4	+
O=C1/C(=C/c2ccc([N+](=O)[O-])cc2)N2CCC1CC2	-2.7	0.6	-0.1	5.7	i
Cc1cc(/C=C2\C(=O)NC(=O)N(c3ccccc3)C2=O)c(C)n1-c1ccc(C(=O)O)c(Cl)c1	nt	nt	10.0	99.5	+
O=C1NC(=O)N(Cc2ccco2)C(=O)/C1=C/c1cccn1CCOc1ccccc1Cl	0.1	-0.1	-29.3	?	+
O=C1c2ccccc2-c2cccc3cccc1c23	nt	nt	55.1*	nt	nt
O=c1[nH]c(=O)n(C2CCCCC2)c(O)c1/C=N/N1CCCCC1c1cccnc1 (stereo not drawn)	1.1	-1.6	-8.3	-0.8	i
COc1ccc2[nH]c(C)c(CCNCc3cc(OC)c(OC)c(OC)c3)c2c1	-0.5	0.1	-3.1	94.0*	+
C=CCn1c(O)c(C(CC)=NCCc2c[nH]c3ccccc23)c(=O)[nH]c1=O	-1.4	-0.6	12.2	-5.5	i
Cc1cc(/C=C2\C(=O)NC(=O)N(c3ccc(F)cc3)C2=O)c(C)n1-c1cccc(C(=O)O)c1	5.8	0.3	-6.3	70.4	+
Cc1cc(/C=C2\C(=O)NC(=O)N(c3ccc(Cl)cc3)C2=O)c(C)n1C	3.1	0.8	-25.0	55.2	i
O=C1c2cccc(N3CCNCC3)c2C2CCCCN12 (stereo not drawn)	nt	nt	-13.1	nt	nt
CCCCN1C(=O)/C(=C/C=C/c2ccco2)C(=O)NC1=S	16.6	0.1	-92.1	71.5*	+
Cc1cc(/C=C2\C(=O)NC(=O)N(c3ccccc3F)C2=O)c(C)n1-c1cc(C(=O)O)cc(C(=O)O)c1	nt	nt	15.5	65.0	+
Cc1cc(/C=C2\C(=O)NC(=O)N(C)C2=O)c(C)n1-c1ccc2c(c1)OCO2	-1.4	1.0	1.2	73.3	i
c1ccc(P(c2ccccc2)c2ccccn2)cc1	-2.3	1.0	39.4*	-3.3	i
S=C=Nc1ccccn1	0.9	0.5	27.0	-0.4	i
Cc1ccc(N=Cc2c(O)n(-c3ccc(C)cc3)c(=O)[nH]c2=O)cc1	nt	nt	2.4	nt	nt
Cc1nc2cc(-c3ccc(Cl)cc3)nn2c(C)c1CCC(=O)N1CCC2(CC1)OCCO2	nt	0.0	-7.6	nt	nt
Cn1c(O)c(C=Nc2ccccc2Sc2ccccc2)c(=O)n(C)c1=O	2.4	0.3	2.2	86.8	+
CCOC(=O)C1SC2(C(F)(F)F)CC1(O)c1c(C)cc(C)nc1O2 (stereo not drawn)	-0.4	0.0	59.6*	-7.1	i
O=c1[nH]c(=O)n(Cc2ccco2)c(O)c1C=NCc1ccco1	2.1	0.6	12.7	9.8	i
C[C@]12CCC3C(CC[C@H]4C[C@H](O)CC[C@]34C)C1C[C@H](O)[C@@H]2O (stereo partly drawn)	nt	nt	-3.7	nt	nt
